Screening results as filed in PubChem BioAssay.
PL biosyn Enam – phospholipid synthesis inhibitors, CHO cells, primary screen, ZR-82 cells, Enamine library, screen 3 | ZR-82 CHO cells, pyrene fatty acid UV survival, CellTiter Blue; peroxisome-deficient CHO-K1 mutant line; plus DGAT-1, DGAT-2 and ACAT inhibitors | AID 1347385, 2020 | actives 0.4% (n = 20,000) | calls only at 10 µM;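 active = cell survival signal 2 SD away from solvent-only control wells, confirmed on one or two retests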;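 note: 3 h compound exposure then viability read about one day after UV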
* = called active by the depositor; i = inactive; + = active, no number. Shown is part of a subset that was picked to be rich in hits.

SMILES	PL biosyn Enam
Fc1ccc(/C=N/Nc2nncc3ccccc23)cc1F	i
ClC1(Cl)CC1CNc1ncnc2sccc12 (stereo unspecified)	+
OC1(c2ccc(OC(F)F)cc2)C[N+]2=C(SCCC2)N1c1ccccc1 (stereo unspecified)	i
Cc1ccc(C(=NS(=O)(=O)c2ccc(C)cc2)NS(=O)(=O)c2ccc(C)cc2)cc1	i
CCCn1c2ccccc2c2nc3cc(OC(C)C)c(OC(C)C)cc3nc21	i
Cc1ccc(C(=O)C(C)Sc2nnc(-c3ccc4c(c3)OCO4)o2)cc1C (stereo unspecified)	i
FC(F)(F)c1cccc(/C=N/Nc2nncc3ccccc23)c1	i
Cc1nc(SCC(=O)N(C2CCCCC2)C2CCS(=O)(=O)C2)c2c(C)c(C)sc2n1 (stereo unspecified)	i
O=S1(=O)CC/C(=N/Nc2ccc(Cl)cc2)c2cc(F)ccc21	+
O=S1(=O)CC/C(=N/Nc2nc3ccccc3s2)c2cc(F)ccc21	+
O=C(O)CSc1nn(-c2ccc(F)cc2)c(=S)s1	i
O=c1c2c3c(sc2nc2n1CCCCC2)CCCC3	i
Cn1c(-c2ccccc2)c(/C=N/Nc2nncc3ccccc23)c2ccccc21	+
O=S(=O)(N/N=C/c1c[nH]c2ccccc12)c1ccc(Br)cc1	i
O=C(N1CCN(C(=O)C23CC4CC(CC(C4)C2)C3)CC1)C12CC3CC(CC(C3)C1)C2	i
Cc1cc(C(C)(C)C)cc(C)c1CSc1ncnc2ccccc12	i
Cc1ccc(C(=O)NN2C(C)CCCC2C)o1 (stereo unspecified)	i
Nc1ncc(Cc2ccc(F)cc2)s1	i
C(=C\c1cn(-c2ccccc2)nc1-c1cc2ccccc2o1)/c1nc2ccccc2s1	+
c1ccc2cc(OCc3nc4ccccc4[nH]3)ccc2c1	i
CCN(CC)S(=O)(=O)c1ccc(N=Nc2c(O)[nH]c3c(C)cc(C)cc23)nc1	i
Cc1ccc(N=Nc2cc(C(C)(C)C)cc(Br)c2O)cc1	+
C/C(=N\NS(=O)(=O)c1ccc(C)cc1)c1ccc2c(c1)OCCO2	i
CCNC(=S)N/N=C(\C)c1cccs1	i
CC(C)(C)CC(C)(C)NS(=O)(=O)c1ccc([N+](=O)[O-])cc1	i
SMILES	PL biosyn Enam
CC(C)C/C(=N\N=c1/sc2ccccc2n1C)c1ccccc1	i
CN1/C(=C\C=Nc2ccccc2N)C(C)(C)c2ccccc21	+
Cc1csc(-n2c(C)cc(C3=NNC(=NC4CCCC4)SC3)c2C)n1	i
O=C(CCC(=O)c1cccs1)NNC(=O)c1cc2c(s1)CCCC2	i
Clc1cc(Cl)c(N/N=C/c2c[nH]c3ccc(Br)cc23)c(Cl)c1	i
C(=N\n1c(-c2ccccc2)csc1=NCCc1ccccc1)/c1c[nH]c2ccccc12	+
CCOCCCn1c(=S)[nH]c2sc(C)c(C)c2c1=O	i
Cc1occc1-c1nnc(SCc2cc3c(cc2Br)OCO3)o1	i
NC(=O)N/N=C/c1cc(I)c(O)c(I)c1	i
O=c1c2cc([N+](=O)[O-])ccc2oc2ccc([N+](=O)[O-])cc12	i
FC(F)Oc1ccccc1C1Oc2ccccc2C2CC(c3ccc4c(c3)OCCO4)=NN21 (stereo unspecified)	i
c1ccc(-n2nc(SCc3nc4ccccc4s3)nc2C2CC2)cc1	i
C/C(=N\Nc1nc(C)cc(C)n1)c1ccc2c(c1)Nc1ccccc1S2	i
CN1/C(=C\C=Nc2ccccc2I)C(C)(C)c2ccccc21	i
Cc1ccc(-n2nc(C)c(N=Nc3ccccc3C)c2N)cc1	i
O=c1c2ccccc2nnn1CN1CCC(c2nc3ccccc3o2)CC1	i
Cc1ccc(-c2csc(=NC(C)C)n2/N=C/c2ccc(Cl)cc2)cc1C	+
CCN1C(=Cc2cc(C)[n+](CCO)c(C)c2)Sc2ccccc21	i
Cc1cccc(N=Nc2c(C)nn(-c3ccccc3)c2N)c1C	i
C(=N\n1c(-c2ccco2)csc1=NCCc1ccccc1)/c1ccco1	i
Cc1cc(C(C)(C)C)cc(C)c1C[n+]1ccc2ccccc2c1	+
CN=c1scc(-c2ccc(Br)cc2)n1/N=C/c1ccc(Cl)cc1	i
CCOC1(c2cccs2)OC(c2cccs2)=C(c2cccs2)OC1c1cccs1 (stereo unspecified)	i
O=C(N/N=C1\CCSc2ccc(F)cc21)C1COc2ccccc2O1 (stereo unspecified)	i
Fc1ccc(NC(=S)Nc2ccc(Cl)c(C(F)(F)F)c2)cc1Cl	i
SMILES	PL biosyn Enam
Cc1cc(C)c2[nH]c(O)c(N=Nc3ccccn3)c2c1	+
C/C(=N\NC(=S)NC1CCCCC1)c1cccs1	+
COc1cccc(C2Nc3ccccc3-c3nc4ccccc4n32)c1OC (stereo unspecified)	i
NS(=O)(=O)c1ccc(Nc2ccc3c(c2)OCCCO3)c([N+](=O)[O-])c1	i
Cc1sc2nc(CSc3nnc(C4CC4)n3C3CC3)[nH]c(=O)c2c1C	i
Cc1ccc(C)n1NC(=O)c1ccco1	i
